A word on the viability: it is a read-out of living cells in per cent, often relative to untreated cells.

Assay [1] in a line: compounds altering viability of human ES cells (AID 493140; call rule not given here;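 further: cells exposed to compounds for four days before counting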). As to conditions: human embryonic stem cell survival screen; stronger effect = higher value.
Assay [2] in a line: P. berghei load reduction in hepatocytes – cell-based, HepG2, luciferase luminescence, HepG2 viability, primary screen (AID 624349).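 Further: 100% = mean of DMSO negative control wells on the same plate.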 As to conditions: P. berghei liver stage in HepG2, luciferase luminescence, concentration not given here; parasite load remaining: stronger effect = lower value; viability: measured here: HepG2 viability without parasites.

The structures appear in SMILES notation. Calls of active or inactive are those of the source. Unless noted, no stated cut-off is given here; in the data, active means parasite load remaining mostly below about 12% (no sharp cut-off); inactive means mostly above about 10%.

Consider `CCOC(=O)[C@@H](CCc1ccccc1)NC(C)C(=O)N1CCC[C@@H]1C(=O)O` (stereo partly specified), for which the survival in assay [1] is 25.8 (inactive). Moreover, in assay [2], the parasite load remaining was 94.8% (inactive) and the viability stood at 91.7%.
For `CN1CCC23c4ccccc4NC1C21CCN(C)C3Nc2ccccc21`, the survival in assay [1] is 4.92 (inactive). Further, in assay [2], the parasite load remaining is 79.4% (inactive) and the viability worked out at 76.7%.
Consider `Cc1c(C)c2c(c(C)c1O)CC[C@](C)(CCC[C@@H](C)CCC[C@@H](C)CCCC(C)C)O2`, for which the survival in assay [1] was 5.83 (inactive). Also, in assay [2], the parasite load remaining is 52.8% (inactive) and the viability turned out to be 78.5%.
`CS(=O)(=O)c1ccc(-c2nc(-c3ccc(F)cc3)c(-c3ccncc3)[nH]2)cc1`: the survival in assay [1] was 113 (inactive). In assay [2], the parasite load remaining was 28.7% (inactive) and the viability was found to be 88.5%.
Consider `COC1CC(O[C@@H]2[C@H](C)[C@H](OC3OC(C)CC(N(C)C)C3OC(C)=O)[C@H](C)CC3(CO3)C(=O)[C@@H](C)C(OC(C)=O)[C@H](C)[C@H](C)OC(=O)[C@@H]2C)OC(C)C1OC(C)=O` (stereo partly specified), for which the survival in assay [1] is 27.8 (inactive). Also, in assay [2], the parasite load remaining is 86.6% (inactive) and the viability was 90.9%.
As to `O=C1Nc2ccc(Br)cc2/C1=C/c1cc2c([nH]1)CCCC2`, in assay [2], the parasite load remaining is 44.1% (inactive) and the viability was found to be 66.2%.
In the case of `O=c1[nH]c(=O)n([C@H]2CC(O)[C@@H](CO)O2)cc1I` (stereo partly specified), the survival in assay [1] was 6.25 (inactive). In addition, in assay [2], the parasite load remaining was 130% (inactive) and the viability came out at 96.5%.
As for `NCC1OC(COC[C@@H]2C(O)[C@H](OC3C(O)C(N)CC(N)C3OC3OC(CN)C(O)C(O)C3N)O[C@@H]2CO)C(N)C(O)C1O` (stereo partly specified), in assay [1], the survival is 12.3 (inactive). In assay [2], the parasite load remaining was 91.3% (inactive) and the viability amounted to 89.7%.
With `CN1[C@@H]2CC[C@H]1CC(OC(=O)[C@@H](CO)c1ccccc1)C2` (stereo partly specified), the survival in assay [1] was 13.1 (inactive). Further, in assay [2], the parasite load remaining is 111% (inactive) and the viability was 89%.
Turning to `COc1cc(OC)c2c(c1Cl)O[C@]1(C2=O)C(OC)CC(=O)C[C@H]1C` (stereo partly specified), in assay [1], the survival is 13.2 (inactive). In addition, in assay [2], the parasite load remaining is 83.9% (inactive) and the viability worked out at 93.9%.
As to `Cc1cc2ncc(-c3ccccc3)nc2cc1C`, the survival in assay [1] was 100 (inactive). Moreover, in assay [2], the parasite load remaining is 40.3% (inactive) and the viability is 74.4%.
Consider `Nc1nc2ncc(CNc3ccc(C(=O)N[C@H](CCC(=O)O)C(=O)O)cc3)nc2c(=O)[nH]1`, for which the survival in assay [1] is 11.4 (inactive). In addition, in assay [2], the parasite load remaining is 51.4% (inactive) and the viability was determined as 76.8%.
The like results for `O=C1O[C@H](C(O)CO)[C@H](O)C1O` (stereo partly specified) were, in that order, 4.42 (inactive), 68.2% (inactive) and 76.1%.
Regarding `C=C1CC[C@@H](O)C/C1=C/C=C1\CCC[C@]2(C)[C@@H]([C@H](C)CCCC(C)C)CC[C@@H]12`, the survival in assay [1] is 15.8 (inactive). In assay [2], the parasite load remaining was 79.3% (inactive) and the viability turned out to be 76%.
`CC[C@H](CO)Nc1nc(NCc2ccccc2O)c2ncn(C(C)C)c2n1`: in assay [2], the parasite load remaining is 34.4% (inactive) and the viability was 146%.
Turning to `CC(C)(CO)[C@H](O)C(=O)NCCC(=O)O`, the survival in assay [1] is 19.5 (inactive). Moreover, in assay [2], the parasite load remaining is 85.1% (inactive) and the viability was found to be 77.3%.
For `C[C@H]1[C@H](C)CC[C@]2(C(=O)O)CC[C@]3(C)C(=CCC4[C@@]5(C)CC[C@H](O)C(C)(C)[C@@H]5CC[C@]43C)[C@H]12` (stereo partly specified), the survival in assay [1] was 11.2 (inactive). Further, in assay [2], the parasite load remaining is 107% (inactive) and the viability turned out to be 92.7%.
As to `CC(=O)NC1[C@@H](O)OC(CO)[C@@H](O)[C@H]1O[C@H](C)C(=O)O` (stereo partly specified), the survival in assay [1] was 11.5 (inactive). In assay [2], the parasite load remaining is 82.1% (inactive) and the viability turned out to be 76.2%.
In the same order, the values of `CC[C@H]1CN2CCc3cc(OC)c(OC)cc3[C@@H]2C[C@@H]1CC1NCCc2cc(OC)c(OC)cc21` (stereo partly specified) are 0.25 (inactive), 2.62% (inactive) and 61.4%.
Take `Cc1cc(Nc2nc(-c3ccccc3)nc3ccccc23)n[nH]1`: in assay [2], the parasite load remaining is 33.3% (inactive) and the viability stood at 117%.
`CC(C)(CS)C(=O)N1CCC[C@@H]1C(=O)O`: in assay [1], the survival was 8.75 (inactive). Besides, in assay [2], the parasite load remaining is 94.4% (inactive) and the viability is 94.8%.
With `Nc1c2ccccc2nc2c(O)cccc12`, the survival in assay [1] is 5.5 (inactive). Also, in assay [2], the parasite load remaining was 80.8% (inactive) and the viability was found to be 77.4%.
Consider `C=CC1=C(C(=O)O)N2C(=O)[C@@H](NC(=O)/C(=N/OCC(=O)O)c3csc(N)n3)[C@H]2SC1` (stereo in doubt), for which the survival in assay [1] is 5.58 (inactive). In assay [2], the parasite load remaining is 92.8% (inactive) and the viability amounted to 73.2%.
Turning to `C1CCN2C[C@H]3C[C@@H](CN4CCCC[C@@H]34)[C@H]2C1`, the survival in assay [1] is 10 (inactive). In assay [2], the parasite load remaining is 73.9% (inactive) and the viability worked out at 72.2%.
Take `C=C1CC[C@@H](O)C/C1=C/C=C1\CCC[C@]2(C)[C@@H]([C@H](C)/C=C/[C@@H](C)C(C)C)CC[C@@H]12`: the survival in assay [1] was 8.25 (inactive). In addition, in assay [2], the parasite load remaining is 66.4% (inactive) and the viability came to 88.3%.
Consider `COC1C=CC23c4cc5c(cc4CN(C[C@H]2O)[C@@H]3C1)OCO5` (stereo partly specified), for which, in assay [2], the parasite load remaining is 2.19% (inactive) and the viability was found to be 98.9%.
On to `Cn1nc2c3c(cccc31)C(=O)c1ccccc1-2`, for which, in assay [2], the parasite load remaining was 28.1% (inactive) and the viability came to 83.8%.
Turning to `O=C(O)c1ccc2c3c1cccc3c(=O)n1c3ccccc3nc21`, in assay [2], the parasite load remaining is 44% (inactive) and the viability came to 75.2%.
The like results for `CC#CC(=O)Nc1cc2c(Nc3ccc(F)c(Cl)c3)ncnc2cn1` were, in that order, 50.6% (inactive) and 159%.
For `CC[C@@H](CO)Nc1nc(NCc2ccc(-c3ccccn3)cc2)c2ncn(C(C)C)c2n1`, in assay [2], the parasite load remaining is 181% (inactive) and the viability is 75.3%.
Turning to `O=C(c1ccccc1)c1ccc(N2CCOCC2)cc1O`, in assay [2], the parasite load remaining is 40.6% (inactive) and the viability was determined as 74.9%.
In the same order, the values of `Ic1cccc(CSc2nnc(-c3ccncc3)o2)c1` are 20.8% (inactive) and 98.7%.

Values taken from PubChem BioAssay.
